FMDV antiviral: High Throughput Screening for Foot and Mouth Disease Virus Antivirals; FMDV antiviral cell-based qHTS; Potency, µM (highest dose often 57.9 µM), for inactives: at the top dose activity change, negative = inhibition, most hits filed as inhibitors; 410,000 compounds, 1.2% hits; AID 1159524, 2015; calls by dose curve; tested in HEK293T cells; also: read-out not given here; nearly all actives have a fitted effect of over 45% in size
Sm TGR block: qHTS Assay for the Inhibitors of Schistosoma Mansoni Peroxiredoxins | Schistosoma mansoni thioredoxin glutathione reductase (TGR), Q962Y6 | purified TGR, DTNB reduction, TNB absorbance 405 nm | Potency, µM (top dose mostly 114 µM), for the others: at the top dose activity change, negative = inhibition, usual class: inhibitors | 360,000 compounds, 3% hits | AID 485364, 2010; also: nearly all actives have a fitted effect of over 60% in size
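TGR 20 nM + NADPH 100 uM (dispensed conc.), cpd preinc 15 min RT; start with NADPH (500 uM addition) then DTNB (15 mM addition). Kinetic TNB absorbance, 405 nm filter. Four-parameter Hill fit across titration.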
HCV inh: qHTS Assay for Inhibitors of Hepatitis C Virus (HCV); Huh7.5.1 HCVcc-Cre infection, luciferase reporter, 44 h; Potency, µM (series often up to 41.8 µM), without a hit: top-dose activity change, negative = inhibition, most hits filed as inhibitors; 340,000 compounds, 3.4% hits; AID 651820, 2012
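Infectious HCVcc-Cre (~0.5 moi) was added to cells just after compound, with cells seeded 4 h earlier at 1,000 per well. Luciferase activity after 44 h culture reported infection; substrate was incubated 15 min at room temperature before reading.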
Lassa entry inh: qHTS for Inhibitors of binding or entry into cells for Lassa Virus; Lassa virus pseudotype entry inhibition, cell reporter; AID 540256, 2011; 300,000 compounds, 1.2% hits; Potency, µM (top dose mostly 37.9 µM), for inactives: top-dose activity change, negative = inhibition, usual class: inhibitors; calls by dose curve; tested in HEK293 cells; also: nearly all actives have a fitted effect of over 50% in size
RE007 growth inh: qHTS Assay for Inhibitors of the HIV-1 protein Vpr; S. pombe RE007 Vpr strain, BacTiter-Glo ATP luminescence, 24 h; Potency, µM (doses to about 92.2 µM), without a hit: at the top dose activity change, negative = less growth, hits mostly inhibitors; 360,000 compounds, 0.21% hits; AID 651644, 2012; active = well fitted falling curve with a large enough effect; inconclusive = small, poorly fitted or top-dose-only effect; inactive = no such curve, though single readings can be large or run the other way; also: nearly all actives have a fitted effect of over 50% in size
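Fission yeast RE007 carrying one integrated HIV-1 vpr copy, seeded at OD 0.01 in PMG+AL medium with 23 nL pinned compound. Grown 24 h at 30 degrees; viability read by BacTiter-Glo luminescence after 5 min.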
MARV entry inh: qHTS for inhibitors of binding or entry into cells for Marburg Virus | Marburg virus pseudotyped entry inhibition, cell reporter | Potency, µM (highest dose often 37.8 µM), for inactives: at the highest dose activity change, negative = inhibition, usual class: inhibitors | 300,000 compounds, 1.8% hits | AID 540276, 2011; calls by dose curve; tested in HEK293 cells
* = called active by the depositor; [ ] = another dose, or the depositor's remark. Hits are enriched below; roughly 7.2% of the tested compounds scored in any of these assays. Unless noted, calls follow the shape of the dose curve; as a rule, active = well fitted curve in the direction sought with a large enough effect; inconclusive = small, poorly fitted or top-dose-only effect, or another doubt; inactive = no such curve, though single readings can be large; an effect the other way counts as inactive or inconclusive. % is scaled to controls: 0 for no effect and ±100 for the full control effect; potency is read from the fitted curve at half-maximal effect.

For COc1ccc(N=C2NC(=O)/C(=C/c3ccc(O)c(OC)c3)S2)cc1 the results were FMDV antiviral 2%, Sm TGR block -15%, HCV inh -16%, Lassa entry inh 3.7µM*, RE007 growth inh 15% and MARV entry inh inconclusive.
For NC(=S)N/N=C\c1c(OCc2ccccc2Cl)ccc2ccccc12 the results were FMDV antiviral inconclusive, Sm TGR block 7%, HCV inh 7.9µM*, Lassa entry inh inconclusive, RE007 growth inh 7% and MARV entry inh inconclusive.
COc1cc(OC)c2c(-c3cccc(-c4sccc4C(C)=O)c3)cc(=O)oc2c1 was read as FMDV antiviral 0%, HCV inh 3.2µM* and RE007 growth inh 6%.
`CN(Cc1ccccc1N1CCCC1)C(=O)c1cc2ccccc2o1` gave FMDV antiviral -23%, HCV inh inconclusive, Lassa entry inh -1%[46.1 µM], RE007 growth inh -7% and MARV entry inh inconclusive.
Screening Oc1ccc(N=Nc2c(O)ccc3ccccc23)cc1 returned Sm TGR block -22%, HCV inh 14µM*, Lassa entry inh inconclusive, RE007 growth inh inconclusive and MARV entry inh inconclusive.
Screening COc1ccc(-n2c(-c3ccc(Cl)cc3)c[n+]3c2CCc2ccccc2-3)cc1 returned FMDV antiviral inconclusive, Sm TGR block -1%, HCV inh -4%, Lassa entry inh inconclusive, RE007 growth inh -4% and MARV entry inh 11µM*.
COc1ccccc1-c1ccnc(-n2ncc(C(=O)N(C)C(C)c3nc(C)cs3)c2C2CC2)n1 (centres undefined) was read as FMDV antiviral 29%.
`O=C(c1ccc(S(=O)(=O)c2ccccc2Cl)c([N+](=O)[O-])c1)N1CCN(Cc2ccccc2)CC1` gave FMDV antiviral 11µM*, Sm TGR block inconclusive, HCV inh inconclusive, Lassa entry inh inconclusive, RE007 growth inh -7% and MARV entry inh inconclusive.
For COC(=O)C[C@H]1C=C[C@@H](NC(=O)c2ccncc2)[C@@H](CO)O1 the results were FMDV antiviral -11% and RE007 growth inh 0%.
`Oc1ccc(Nc2nc(-c3ccccc3)nc3ccccc23)cc1` gave FMDV antiviral inconclusive, Sm TGR block -3%, HCV inh 10µM*, Lassa entry inh inconclusive, RE007 growth inh -14% and MARV entry inh inconclusive.
Screening Cc1ccc2c(CC(=O)OCc3nc(N)nc(Nc4ccccc4C)n3)coc2c1 returned FMDV antiviral -6%, Sm TGR block 12%, HCV inh -20%, Lassa entry inh -3%, RE007 growth inh -3% and MARV entry inh 15µM*.
`COc1ccc(NC(=O)c2c(C)noc2-c2snnc2C)cc1` gave FMDV antiviral 12%, Sm TGR block 7%, HCV inh -22%, Lassa entry inh inconclusive, RE007 growth inh -11% and MARV entry inh 10µM*.
For CCOc1ccc(CCNC(=O)C(CC(C)C)N2Cc3ccccc3C2=O)cc1OCC (centres undefined) the results were FMDV antiviral -6%, Sm TGR block 3% and Lassa entry inh -13%[46.1 µM].
Screening Cc1ccc(Cl)cc1NC(=O)c1cc2c(=O)n3cccc(C)c3nc2n1C returned FMDV antiviral -8%, Sm TGR block 5% and Lassa entry inh -7%[46.1 µM].
`COc1ccc(S(=O)(=O)NCC(c2ccco2)N2CCN(c3ccccc3)CC2)cc1OC` (centres undefined) gave FMDV antiviral 14%, Sm TGR block -5% and Lassa entry inh -6%[46.1 µM].
`CC1CCN(C(c2ccc(N(C)C)cc2)c2nnnn2C(C)(C)C)CC1` (centres undefined) gave FMDV antiviral 17%, Sm TGR block 5.6µM*, HCV inh -1%, Lassa entry inh 17%, RE007 growth inh -2% and MARV entry inh -2%.
COc1ccc(-n2c(=O)c(CCc3ccccc3)nc3cnc(N4CCNCC4)nc32)cc1 was read as FMDV antiviral -8%.
For Cc1cc2oc(=O)cc(-c3ccccc3)c2c(C)c1-c1ccc(O)cc1 the results were FMDV antiviral -30%, HCV inh inconclusive and RE007 growth inh 8%.
`CCOC(=O)C1(CCOc2ccccc2)CCN(Cc2ccc3nonc3c2)CC1` gave FMDV antiviral inconclusive, Sm TGR block 0%, HCV inh 10µM*, Lassa entry inh 6%, RE007 growth inh 0% and MARV entry inh 5%[46.1 µM].
For Cc1cccc(/C=C2/S/C(=N/N=C3\CC4CCC3(C)C4(C)C)NC2=O)c1 (centres undefined) the results were FMDV antiviral inconclusive, Sm TGR block 4%, HCV inh inconclusive, Lassa entry inh 14µM*, RE007 growth inh inconclusive and MARV entry inh inconclusive.
For CCCCn1c(NC(=O)C2CCCCC2)nc2ccccc21 the results were FMDV antiviral 0%, Sm TGR block -2%, HCV inh 13µM*, Lassa entry inh -29%, RE007 growth inh -11% and MARV entry inh inconclusive.
`COn1c2c(c3c4no[n+]([O-])c4ccc31)CCCC2` gave Sm TGR block 17%, HCV inh inconclusive, Lassa entry inh 0%, RE007 growth inh -8% and MARV entry inh -6%.
Screening CCN1CCN(C(=O)c2ccccc2N(Cc2ccccc2)S(=O)(=O)c2ccc(C)cc2)CC1 returned FMDV antiviral 0%, Sm TGR block -1%, HCV inh inconclusive, Lassa entry inh inconclusive, RE007 growth inh 5% and MARV entry inh 5.8µM*.
COc1cc(/C=N/NC(=S)Nc2cccc(S(=O)(=O)N(C)C)c2)cc(OC)c1O was read as FMDV antiviral -14%, Sm TGR block -21%, HCV inh -9%, Lassa entry inh -1%, RE007 growth inh 8% and MARV entry inh 20%.
`COc1ccccc1Cc1c(-c2ccccc2)nc2ccc(Cl)cn12` gave FMDV antiviral 24% and RE007 growth inh 11%.
Screening COc1ccc(-c2nc(S(=O)(=O)c3ccc(C)cc3)c(NCc3ccccc3)o2)cc1 returned FMDV antiviral 24%, Sm TGR block 13µM*, Lassa entry inh inconclusive and MARV entry inh -19%[46.1 µM].
For COc1ccc(C)cc1NC(=O)Cn1cc(S(=O)(=O)Cc2ccccc2Cl)c2ccccc21 the results were FMDV antiviral 1%, Sm TGR block -3% and Lassa entry inh -18%[46.1 µM].

Bioassay records: PubChem BioAssay, National Center for Advancing Translational Sciences (NCATS)
